Shown is part of a subset that was picked to be rich in hits.
Tgondii IFNg = T. gondii growth inhibition under IFN-gamma; Toxoplasma gondii growth in IFN-gamma-treated host cells; hits give low values; activity change, negative = inhibition, % (concentration not given with the values); 3.8% of 69,000 active; AID 1259416; in the data active = activity change below about -70%, passing the limit was not always enough;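 also: host cells are HeLa cells infected with Toxoplasma gondii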
Numbers stand for hits; 0 = inactive.

SMILES	Tgondii IFNg
CCCSCCCNc1nc(-c2nnc(-c3cccc(C)c3)o2)nc2ccccc12	-107
COc1cccc(C(=O)N2CCc3c([nH]c4ccccc34)C2c2ccc(SC)cc2)c1 (stereo not given)	0
COc1cccc2c1C(=O)c1c(O)c3c(c(O)c1C2=O)C[C@@](O)(C(C)=O)C[C@@H]3OC1CC(N)C(O)C(C)O1 (stereo not given in full)	-75
O=C(CN1CCCCC1)Nc1nc(-c2ccccc2)cs1	0
Cc1ccc(OCc2nc(Cc3nc(-c4ccccc4)oc3C)no2)cc1	0
CN(C)C(=O)N1CCC2(CC1)CC(CC(=O)Nc1cccnc1)c1ccccc1O2 (stereo not given)	-113
CN1C(=O)c2cc(NC(=O)Cc3cccs3)ccc2OC[C@H]2O[C@@H](CC(=O)NCCc3ccncc3)CC[C@@H]21	0
CCS(=O)(=O)N1[C@H](CO)[C@@H](c2ccccc2C2=CCCCC2)[C@@H]1C#N	0
CCOc1ccc(S(=O)(=O)N2CCc3nc(-c4cccc(OC)c4)sc3C2)cc1	0
Cn1cc(CN2C[C@H]3CCCO[C@H]3[C@H](NS(C)(=O)=O)C2)cn1	0
CCC(=O)N1CCc2c([nH]c3ccccc23)C12C(=O)N(CC(C)C)c1ccccc12 (stereo not given)	0
Cc1ccc2[nH]c(=O)c(-c3nc(-c4ccc5c(c4)OCO5)no3)c(O)c2c1	0
CO[C@@H]1CN(C)C(=O)c2ccc(NC(=O)Nc3ccc(F)cc3)cc2OC[C@@H](C)N(C(=O)c2ccc(F)cc2)C[C@H]1C	0
COc1ccccc1/C=C/CN1CC2CCCN2C[C@H]1C (stereo not given in full)	-79.0
COc1ccc(-c2nc(C)c(CCNS(=O)(=O)c3ccc(Br)cc3)s2)cc1	0
C[C@H](Cn1c(=O)oc2ccccc21)NC(=O)c1cccc(N2CCCCS2(=O)=O)c1	0
COCC1CCCN(C(=O)c2ccc(-c3cccnc3)nc2)C1 (stereo not given)	0
Cn1nc(C2CCN(C(=O)c3nsc(Cl)c3Cl)CC2)c2cccnc21	0
COc1ccc(S(=O)(=O)N(C)C[C@@H]2OCCCC[C@@H](C)Oc3ccc(NC(=O)Cc4ccccc4)cc3C(=O)N([C@@H](C)CO)C[C@H]2C)cc1	0
Nc1ncnc2c1c(-c1cccc(OCc3ccccc3)c1)cn2C1CC(CN2CCCC2)C1 (stereo not given)	-74
Cn1cc(CNCC2CCN(c3ncc(C(=O)NO)cn3)CC2)c2ccccc21	-79
CCc1ccccc1S(=O)(=O)N1CCc2nc(-c3ccccc3)sc2C1	0
O=C(C[C@H]1C=C[C@H](NC(=O)c2ccncc2)[C@H](CO)O1)NCC1CC1	0
CCS(=O)(=O)N1CC[C@@H](OCCOC)[C@@H]1Cc1ccccc1	0
COc1cccc(-c2nc(Cc3nc(-c4ccccc4)oc3C)no2)c1	0
SMILES	Tgondii IFNg
CCOc1ccc(-c2nc(Cn3nnc(C(=O)Nc4cc(OC)ccc4OC)c3C)c(C)o2)cc1	0
COc1cccc2cc(-c3ccccc3)c(=O)oc12	0
O=C(Oc1ccc2[nH]cc(CCN3C(=O)c4ccccc4C3=O)c2c1)c1ccco1	0
CC(C)(C)c1cc2nc(C(F)(F)F)cc(N3CCN(C(=O)c4ccccc4)CC3)n2n1	-86
c1ccc(-c2noc3c2CN(c2cc(N4CCOCC4)ncn2)CC3)cc1	0
O=C(c1cccnc1)N1CC2(C1)[C@@H](c1ccccc1)[C@@H](CO)N2C(=O)CC1CC1	0
CCOc1ccc(-c2nc3c(s2)CN(S(=O)(=O)c2cccc(F)c2)CC3)cc1	0
Cc1oc(-c2ccc(NC(=O)c3cc(F)cc(F)c3)cc2)nc1Cn1cccn1	0
COc1cc(F)c(C(C)C)cc1-c1ccc(C(F)(F)F)cc1CN1C(=O)O[C@H](c2cc(C(F)(F)F)cc(C(F)(F)F)c2)[C@H]1C	0
O=C(NC1CCCCCCC1)C1CC(=O)N(CCc2c[nH]c3ccc(Cl)cc23)C1 (stereo not given)	-92
O=C(Nc1cccc(Nc2ncc(Br)c(NCCc3cnc[nH]3)n2)c1)N1CCCC1	0
C=CCNC(=O)N1CC(Oc2ccc(Cl)cc2)C1	0
C[C@H]1CN([C@@H](C)CO)C(=O)c2cc(NS(=O)(=O)c3cn(C)cn3)ccc2O[C@H]1CN(C)C(=O)Nc1cccc2ccccc12	0
Cn1c(SCC(=O)c2ccc3c(c2)OCCO3)nnc1-c1ccc2ccccc2c1	-95.3
O=c1c(O)c(-c2ccccc2)oc2cc(O)cc(O)c12	0
Fc1ccc(C2Nc3ccc4ccccc4c3C3=C2CCCC3)cc1 (stereo not given)	-105
CC(CNC(=O)c1cc(=O)c2ccccc2[nH]1)Oc1cccnc1 (stereo not given)	0
CC(C)c1cc(C(=O)N2CCCC(c3[nH]ncc3-c3ccccc3)C2)on1 (stereo not given)	0
CC(C)(C)C(=O)CSc1nc(SCC(=O)C(C)(C)C)c2ccccc2n1	0
C[C@]12CCC3c4ccc(OS(=O)(=O)O)cc4CCC3C1CCC2=O (stereo not given in full)	0
C[C@@H]1CN([C@H](C)CO)C(=O)CCCn2cc(nn2)CO[C@H]1CN(C)Cc1ccccc1	0
CO[C@H]1CN(C)C(=O)c2cc(NC(=O)c3cnccn3)ccc2OC[C@@H](C)NC[C@H]1C	0
O=S(=O)(Oc1cccnc1)c1cc(Br)c(Br)s1	0
C[C@H](CO)N1C[C@H](C)[C@@H](CN(C)S(=O)(=O)c2ccccc2F)Oc2ncc(/C=C/c3ccccc3)cc2C1=O	0
CCN(Cc1ccc(F)cc1)C(=O)c1ccc(O)cc1	0
SMILES	Tgondii IFNg
Cc1c(CN(C)C2CCCc3ccccc32)c(=O)n(-c2ccccc2)n1C (stereo not given)	0
COCCN1CCOCC2(C1)CN(Cc1nccs1)CCO2 (stereo not given)	0
Fc1ccccc1CSc1nc(Nc2ccc3c(c2)OCO3)c2ccccc2n1	0
COc1ccc(NC(=O)c2nnn(Cc3nc(-c4ccc(Cl)cc4)oc3C)c2C)cc1	0
COc1cccc(CNC2=NCCNC23CCN(S(=O)(=O)c2ccc(C)cc2C)CC3)c1	0
COCC(=O)O[C@]1(CCN(C)CCCc2nc3ccccc3[nH]2)CCc2cc(F)ccc2[C@@H]1C(C)C	-72.1
CC1N(CCN(C)C)C(=O)COC12CCN(Cc1cnn(C)c1)CC2 (stereo not given)	0
CC(NC(=O)Cc1nc2ccccc2[nH]1)c1ccc(O)c(F)c1 (stereo not given)	0
CCN(CC)C(=O)c1cc(C)nc2c1c(=O)n(Cc1nc(-c3ccccc3Cl)oc1C)c(=O)n2C	0
CC(NC(=O)c1cn2c(n1)CCCC2)c1ccccn1 (stereo not given)	0
COc1ccc2[nH]c3c(c2c1)CCNC3C1CC=C(C)CC1 (stereo not given)	-84.0
COc1ccc(NC(=O)Nc2ccc(-c3nc(-c4cc(C)ccc4C)co3)cc2)c(OC)c1	0
Cc1cc(-c2ccccc2CO)nc(-c2ccccc2)n1	0
O=C(COC(=O)c1cc2ccccc2oc1=O)c1ccc(Cl)cc1Cl	0
Cc1cccc(CN2CCC3(CC(NC(=O)c4cnccn4)C3)C2)n1 (stereo not given)	0
C[C@H](CO)N1C[C@H](C)[C@@H](CN(C)Cc2ccccc2)Oc2c(NC(=O)Cc3cn(C)c4ccccc34)cccc2C1=O	-93
CN1C(=O)c2cc(C(=O)N3CCN(c4ncccn4)CC3)nn2CC1(C)C(=O)NC1CCCCC1 (stereo not given)	0
OCC1(CCc2ccccc2)CCN(c2nccc(N3CCC(O)C3)n2)CC1 (stereo not given)	0
C=CC1=C(C(=O)O)N2C(=O)[C@@H](NC(=O)/C(=N/O)c3csc(N)n3)[C@H]2SC1	0
O=C(Cn1c(=O)oc2cc(Cl)ccc21)NCCN1CCc2ccccc21	0
Cc1ccc(Oc2ccc(CNC(=O)c3c(-c4ccncc4)noc3C)cc2)cc1	-84.1
COc1ccc2c3c([nH]c2c1)[C@@H](CO)N(C(=O)C1CCOCC1)CC31CCN(S(C)(=O)=O)CC1	0
C=CCN1CC(C(=O)Nc2cccc(C(=O)NC(C)(C)C)c2C)CCC1=O (stereo not given)	0
CCOC(=O)c1csc(-c2snnc2C)n1	0
CCOC(=O)NC(Nc1cc(C)on1)(C(F)(F)F)C(F)(F)F	0
Cc1nc2c(c(=O)[nH]1)CCN(C(=O)Cc1ccc3c(c1)OCCCO3)CC2	0
CN(C)C(=O)C[C@H]1CC[C@H]2[C@@H](COC[C@@H](O)CN2S(=O)(=O)c2ccccc2Cl)O1	0
Cc1ccc(OCC(=O)NCCc2sc(-c3ccc(F)cc3)nc2C)cc1	0
